The values that follow come from PubChem BioAssay.

Values without a mark were called inactive. Activity calls are given as the source filed them. Cut-off read from the data, not from the text of the source: active = inhibition above about 30%; inactive = the rest.

The subject of the experiment is transactivating tegument protein VP16 (Human herpesvirus 1), Gal4-VP16 luciferase reporter. Put plainly: repression of VP16-driven luciferase reporter – cell-based, luminescence, high throughput, counter-screen for SRC3 inhibitor project (AID 588794). As to conditions: mammalian cells, at 3.6 µM, stronger effect = higher value. A general note: In a reporter assay the amount or activity of a reporter protein is the signal.
With `Cc1ccc(S(=O)(=O)Nc2ccccc2C(=O)Nc2nc(-c3ccc(F)cc3)cs2)cc1`, the inhibition was 27.8%.

`COc1ccc(NC(=O)c2sc(=O)n(Cc3cccc(C(F)(F)F)c3)c2C)cc1OC`: the inhibition was 57.4% (active).

Turning to `CC#CC[N+](C)(C)CCCCCCCCCCCC`, the inhibition is 39.2% (active).

For the compound `Cc1cccc2cc(-c3ccccc3)c(-c3ccccc3)c[n+]12`, the inhibition was 37% (active).

With `CCN(CC)c1ccc(/C=C/c2ccc3ccc(OC)cc3[n+]2CC)cc1`, the inhibition was 74.8% (active).

Turning to `Cc1cc(/C=C2\Sc3ccccc3N2C)cc(C)[n+]1CC1CCCO1` (stereo unspecified), the inhibition was 77.1% (active).

Turning to `CC(C)CCCCCCCCCCCCC(=O)NCC(=O)NC1C(O)C(O)C(Nc2ncnc3nc[nH]c23)OC1C(O)CO` (stereo unspecified), the inhibition was 95.9% (active).

On to `O=C1NC(=O)C(c2ccc(F)cc2)N1` (stereo unspecified), for which the inhibition is -3.31%.

Regarding `CCN(CC)c1ccc(/C=C/c2cccc[n+]2C)c(OC)c1`, the inhibition was 75% (active).

Regarding `CCc1ccc(/C=C/c2c[nH]c3ccccc23)[n+](CC)c1`, the inhibition was 43.6% (active).

On to `NC(=O)c1cc([N+](=O)[O-])ccc1NCc1ccc(O)cc1`, for which the inhibition was 43.5% (active).

For `CCN(CC)CCCNc1nc2ccccc2c2[nH]c3ccc(OC)cc3c12`, the inhibition was 49% (active).

On to `CC1=NN(c2nc3ccccc3[nH]2)C(=O)C1Cc1ccccc1` (stereo unspecified), for which the inhibition is 68% (active).

For `Nc1nc(N)c2c(ccc3c2ccn3Cc2cccc([N+](=O)[O-])c2)n1`, the inhibition was 42.6% (active).

As for `CCN1/C(=C/c2ccc3cc(C)ccc3[n+]2CC)Sc2ccccc21`, the inhibition was 78.5% (active).

`CC(C)(C)c1ccc(-c2cn(-c3ccc(Br)cc3)c3[n+]2CCCS3)cc1`: the inhibition is 59.4% (active).

As a reminder, the inhibition is the relative decrease from the control value, in per cent.
